Compound activity: PubChem, National Center for Advancing Translational Sciences (NCATS)
Epigenetic reg = epigenetic control regulation, reporter derepression; murine LDR cells, GFP reporter derepression, 30 h; Potency, µM (top dose mostly 53.9 µM), most hits filed as activators; 280,000 tested, 0.2% active; further: nearly all actives have a fitted effect of over 60% in size
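Murine LDR cells carrying a silenced, genomically integrated CMV-driven GFP reporter were exposed to compound for 30 hours at 37 C. After PBS washes, GFP-positive cells (20–120 um objects) were counted by laser-scanning microplate cytometry.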
RORgamma inh = blocks mouse ROR gamma transcriptional activity. P51450. Drosophila S2 Gal4-RORgamma UAS-luciferase reporter, 20 h. Potency, µM (titrated, usually from 53.6 µM), usual class: inhibitors. 310,000 tested, 5.4% active; further: nearly all actives have a fitted effect of over 60% in size
Target sequence (P51450 whole entry, looked up, the tested form may be a part): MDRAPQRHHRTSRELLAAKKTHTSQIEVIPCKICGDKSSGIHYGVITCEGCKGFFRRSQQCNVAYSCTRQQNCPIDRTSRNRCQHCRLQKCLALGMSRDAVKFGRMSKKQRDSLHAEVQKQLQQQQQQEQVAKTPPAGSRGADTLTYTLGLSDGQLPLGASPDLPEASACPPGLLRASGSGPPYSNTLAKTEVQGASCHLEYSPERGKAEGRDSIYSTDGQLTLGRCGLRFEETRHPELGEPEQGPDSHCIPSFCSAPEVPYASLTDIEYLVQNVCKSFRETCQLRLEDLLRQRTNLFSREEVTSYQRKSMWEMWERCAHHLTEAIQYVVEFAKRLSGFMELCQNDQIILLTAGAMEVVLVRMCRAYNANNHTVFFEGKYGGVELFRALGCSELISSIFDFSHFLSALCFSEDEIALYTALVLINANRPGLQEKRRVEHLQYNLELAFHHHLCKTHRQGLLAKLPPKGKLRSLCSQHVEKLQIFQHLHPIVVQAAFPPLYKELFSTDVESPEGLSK
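Drosophila S2 cells stably expressing Gal4-DBD/mouse RORγ fusion under metallothionein promoter plus UAS-luciferase; compound 1 h, then 700 uM CuSO4 induction for 20 h at ambient temperature; inhibition read as reduced luminescence.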
ClpP mod = qHTS Assay for Activators of ClpP; 340,000 tested, 1.9% active; purified B. subtilis ClpP, FRET peptide cleavage, 20 min; ATP-dependent Clp protease proteolytic subunit (Bacillus subtilis (strain 168)), P80244; Potency, µM (doses to about 57.5 µM); AID 651965, 2013; active means well fitted falling curve with a large enough effect; inconclusive means small, poorly fitted or top-dose-only effect; inactive means no such curve, though single readings can be large or run the other way; further: the source files actives as falling curves though it sought activators and does not explain the sign; nearly all actives have a fitted effect of over 65% in size
Target sequence (P80244 whole entry, looked up): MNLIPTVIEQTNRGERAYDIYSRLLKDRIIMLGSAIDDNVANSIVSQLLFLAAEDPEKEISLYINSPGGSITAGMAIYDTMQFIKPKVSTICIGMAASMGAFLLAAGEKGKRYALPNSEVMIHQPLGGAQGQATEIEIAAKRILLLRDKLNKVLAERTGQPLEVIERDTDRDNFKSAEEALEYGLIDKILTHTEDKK
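ClpP 10 microg/mL final, pH 8 Tris/KCl buffer with BSA, glycerol, Tween-20; compound pinned in; FRET-FV substrate; RT 20 min; Ex320/Em430; ΔFRET vs ADEP 5.8 microM, DMSO, no enzyme.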
Sfp inh = Sfp phosphopantetheinyl transferase inhibition | Q9F4F7 | Biochemical Sfp PPTase activity, qHTS | Potency, µM, hits mostly inhibitors | 310,000 tested, 3.5% active;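 further: the enzyme is Sfp with the accession as filed and its product quenches rhodamine fluorescence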
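With Hepes-Na pH 7.6 buffer containing 10 mM MgCl2, Sfp (15 nM) modified BHQ-2-YbbR (12.5 uM) using rhodamine-CoA (5 uM). Two reads 30 minutes apart at 525/598 nm yielded each well's rate.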
Gal4-VP16 FLuc = Gal4-VP16 reporter inhibition counter-screen; Potency, µM (titrated, usually from 53.6 µM), most hits filed as inhibitors; 310,000 tested, 3.5% active; Drosophila S2 Gal4-VP16 UAS-luciferase, luminescence, 20 h; AID 2546;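 further: Gal4-VP16 expression switched on by copper sulfate through the metallothionein promoter; nearly all actives have a fitted effect of over 50% in size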
PINK1 expr mod = changes PINK1 expression; Potency, µM (top dose mostly 76.6 µM), usual class: activators; PINK1 immunofluorescence, high-content cytometry, 24 h; 410,000 tested, 0.2% active; active means well fitted activation curve with a large enough effect; inconclusive means small, poorly fitted or top-dose-only effect; cell line not stated here; further: nearly all actives have a fitted effect of over 65% in size
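Measures PINK1 amount and localization on or inside mitochondria by immunofluorescence. Stable cells get compounds at 5 concentrations for 24 hours before fixation and staining; CCCP controls included.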
Hits are given with their value; – = inactive; ? = inconclusive; · = not tested or not shown; [ ] = dose if it differs, or a comment. An excerpt weighted towards active compounds, which were near 8.1% of everything screened. Unless noted, the call rests on the fitted dose curve; in most records, active means well fitted curve in the direction sought with a large enough effect; inconclusive means small, poorly fitted or top-dose-only effect, or another doubt; inactive means no such curve, though single readings can be large; an effect the other way counts as inactive or inconclusive.

SMILES | Epigenetic reg | RORgamma inh | ClpP mod | Sfp inh | Gal4-VP16 FLuc | PINK1 expr mod
Cc1ccc(N/C=C/C(=O)c2cccs2)cc1 | – | ? | – | – | 8.9µM | –
N#CCCN(Cc1cccnc1)C(=S)NC(=O)c1ccco1 | – | – | – | – | – | –
CN(C)c1ccc(N=Nc2ccc(S(=O)(=O)O)cc2)cc1 | · | · | – | · | · | –
COc1ccc(-n2c(SCC(=O)c3ccccc3)nc3c([nH]c4ccccc43)c2=O)cc1 | – | · | – | · | · | –
O=C(Nc1ccc(C(=O)O)cc1)Nc1ccc([N+](=O)[O-])cc1 | · | – | – | – | – | –
CC(=O)CCC(=O)NC1CCCc2c1cnn2-c1ccc(C(C)(C)C)cc1 (stereo not drawn) | · | ? | – | – | ? | –
CC1=CC(C)(C)NC(=S)N1c1cccc(C)c1 | – | 4.5µM | – | – | 11µM | –
CCN(CC)CCNC(=O)C(=O)NCC(c1cccnc1)N1CCN(c2ccccc2)CC1 (stereo not drawn) | – | · | – | · | · | –
Cc1ccc(C(=O)C[n+]2cccc3cccc(O)c32)cc1 | · | · | – | · | · | ·
CN1CCN(C(=S)NC(=O)c2cccc(S(=O)(=O)N(C)C)c2)CC1 | – | 14.1µM | · | ? | ? | –
CCNc1ncc2nc(-c3ccccc3)c(=O)n(-c3ccc(OC)cc3)c2n1 | · | – | · | – | – | –
N=c1n(CCO)c2ccccc2n1Cc1ccccc1F | – | · | – | · | · | –
O=C(Cc1ccccc1)NC(=S)Nc1ccc2oc(-c3ccccc3F)nc2c1 | – | 4µM | – | – | ? | –
Cn1cnc([N+](=O)[O-])c1S(=O)(=O)c1ccc(Cl)cc1 | – | 3.5µM | · | – | 5µM | –
Fc1ccc(Cn2cc(C(=S)N3CCOCC3)c3ccccc32)cc1 | – | 8.9µM | – | – | ? | –
O=c1[nH]c(-c2ccncc2)nc2ccccc12 | – | – | – | 14µM | – | –
Cc1ccc(Cl)cc1NC(=O)Nc1cccc(OCc2cc(=O)n3ccccc3n2)c1 | ? | · | – | · | · | –
CN1CCN(c2ccc(NC(=O)c3ccc([N+](=O)[O-])o3)cc2Cl)CC1 | · | ? | · | – | ? | –
COc1cccc(C2=NN(C(=O)c3cccs3)C(O)(C(F)(F)F)C2)c1 (stereo not drawn) | – | – | · | 44.7µM | –[10 µM] | –
CC(C)(C)c1ccc(C(=O)C[n+]2cccc(Br)c2)cc1 | · | · | – | · | · | ·
OCCNc1c2ccccc2nc2c(F)c(F)c(F)c(F)c12 | ? | 10µM | – | – | 7.9µM | –
O=C(O)CCCCCCCCc1cn(CC2CCCCC2)nn1 | · | 4.5µM | – | – | 1.8µM | –
CN(C)c1ccc(C(=O)Nc2nnc(C3=COCCO3)o2)cc1 | – | 1.6µM | · | – | 2.8µM | –
CCCc1nc2ccccc2n1CCc1ccccc1 | – | 7.1µM | · | – | – | –
O=c1c(-c2ccccc2)coc2c(CN3CCCC3)c(O)ccc12 | – | – | 28.2µM | – | – | –
SMILES | Epigenetic reg | RORgamma inh | ClpP mod | Sfp inh | Gal4-VP16 FLuc | PINK1 expr mod
O=C(NCc1ccco1)c1c2c(nc3ccccc13)CCC2 | – | – | – | 50µM | – | –
Nc1ccc(N2CCCCC2)c(S(=O)(=O)Nc2ccccc2Cl)c1 | – | – | · | 28.2µM | – | –
CCn1c(Nc2ccccc2Cl)nc2ccccc21 | – | – | · | – | – | –
C=C1C=C(C(F)F)n2ncc(C(=O)Nc3ccc(N(CC)CC)cc3)c2N1 | · | · | – | · | · | –
COc1cccc(C(=O)NCC2Cc3cccc(-c4nc(C)cnc4C)c3O2)c1OC (stereo not drawn) | · | · | · | · | · | –
CC(O)[C@@H](O)[C@H]1CNc2nc(N)[nH]c(=O)c2N1 (stereo partly drawn) | – | · | · | · | · | ·
CCOc1ccccc1OCCN1CCC(Cc2ccccc2)CC1 | – | – | – | – | – | –
S=C(Nc1ccc(Cl)cc1)c1nc2ccccc2[nH]1 | – | 11.2µM | – | – | 20µM | –
CCC1COC(c2cccn2Cc2ccccc2Cl)=N1 (stereo not drawn) | – | 8.9µM | – | – | – | –
CCOc1ccc2[nH]cc(S(=O)(=O)c3ccc(F)cc3)c(=O)c2c1 | – | – | – | – | 13µM | –
COC(=O)c1ccc(N/N=C/c2cc([N+](=O)[O-])cc(OC)c2O)cc1 | – | – | · | – | – | –
CCOc1ccc(-c2nnc(SCC(=O)Nc3cc(C)ccc3OC)o2)cc1 | – | · | – | · | · | –
CCN(CC)c1nc(-c2ccccc2Cl)c2cc(Br)ccc2n1 | – | · | – | · | · | –
Cc1ccc(NC(=S)NNC(C)(C)C)cc1 | ? | ? | · | – | 0.25µM | –
Cc1ccc(C(=O)Nc2ccc3oc(-c4ccccc4C)nc3c2)cc1 | – | · | – | · | · | –
Cc1nnc(NC(=O)c2ccc(S(=O)(=O)N3CCCCCC3)cc2)o1 | – | 0.708µM | – | – | 1.26µM | –
O=C(CCN1C(=O)/C(=C/c2ccccc2F)SC1=S)NCCCN1CCOCC1 | · | – | – | – | – | –
CCCCNC(=S)Nc1ccc(C(F)(F)F)cc1 | – | 4.47µM | · | – | 12.6µM | ?
COc1ccccc1-c1oc2ccccc2c(=O)c1O | – | 20µM | · | – | – | ·
Cc1ccc2c(CC(=O)N3CCOc4ccc(CN5C[C@@H](C)O[C@@H](C)C5)cc4C3)cc(=O)oc2c1 | · | · | · | · | · | –
O=C(Nc1nnc(-c2ccco2)o1)c1ccc(S(=O)(=O)N2CCCC2)cc1 | – | – | – | – | – | –
Cc1nc2nncn2c(N2CCN(c3ccccc3)CC2)c1C | – | · | – | · | · | –
COc1ccc(CNC(=S)Nc2cc(C)cc(C)c2)cc1 | – | 3.98µM | – | – | 12.6µM | –
O=C(CN1C(=O)C2CCCCN2c2ccc(C(=O)N3CCCC3)cc21)NCc1cccc(Cl)c1 (stereo not drawn) | – | · | – | · | · | –
Cc1ccc(S(=O)(=O)Nc2nc(C)c(NC(=O)OCCCl)s2)cc1 | – | – | – | 50µM | – | –
SMILES | Epigenetic reg | RORgamma inh | ClpP mod | Sfp inh | Gal4-VP16 FLuc | PINK1 expr mod
O=S(=O)(Nc1c(Br)cc(Br)c2cccnc12)C1CCCCC1 | · | · | · | · | · | –
CCN(CC)S(=O)(=O)c1ccc2c(c1)c(=O)c(C(=O)N(C)Cc1ccccc1)cn2C | – | · | – | · | · | –
Cc1cccc(N2CCN(C(=O)c3cc4ccc5cccnc5c4[nH]3)CC2C)c1 (stereo not drawn) | – | · | ? | · | · | –
Cc1nnc(SCc2cc([N+](=O)[O-])cc3c2OCOC3)n(N)c1=O | – | – | – | – | – | –
CNC(=S)N/N=C/c1cc(Br)cc(Br)c1O | – | 3.2µM | – | – | 3.2µM | –
C=CCOc1c(Cl)cc(CNc2ccc(C)c(Cl)c2)cc1OC | – | – | · | ? | – | ·
Cn1cccc1/C=N/NC(N)=S | – | 6.3µM | · | 56µM | ? | –
CC(=C/c1ccccc1)/C=N/NC(=O)c1ccccn1 | – | 8.9µM | · | – | 10µM | –
